For some assays here: Potency and affinity values are given separately. Calls of active or inactive are those of the source.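 How the source made its calls, unless noted: active means primary screen activator hit with a dose response curve and TRPC4 channel activation at any tested dose; inactive means no activation, no dose response, or not a primary hit.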
Tests used:
[1] = system: TRPC4 beta (transient receptor potential cation channel C4), mouse; experiment: TRPC4 cation channel opening, retest – cell-based, Fluo4 calcium, HEK293 TRPC4beta/mu-opioid, duplicates, 10 µM, confirmation (AID 2426;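 active means fluorescence ratio normalized to control raised more than 50% in primary screen plus both repeat runs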); conditions: Fluo4 calcium fluorescence, at 10 µM; stronger effect = higher value
[2] = system: transient receptor potential cation channel C4 beta (TRPC4), mouse; experiment: TRPC4 cation channel opening, second retest – cell-based, second round, Fluo4, HEK293 TRPC4beta/mu-opioid, 1 µM, confirmation (AID 2461;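 active means primary screen active and over 50% activation in each of two duplicate runs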); conditions: Fluo4 calcium fluorescence, at 1 µM; stronger effect = higher value
[3] = system: TRPC4 (transient receptor potential cation channel C4 beta), mouse; experiment: potentiation of DAMGO EC20 TRPC4 response – cell-based, second round, Fluo-4, HEK293 TRPC4beta/mu-opioid, 1 µM, confirmation (AID 2554;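 active means primary screen hit whose fluorescence ratio, in both repeats, exceeds the weak agonist control mean by 3 SD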); conditions: DAMGO EC20, Fluo-4 calcium flux, at 1 µM; stronger effect = higher value
[4] = system: TRPC4 beta (transient receptor potential cation channel C4), mouse; experiment: potentiation of DAMGO EC20 TRPC4 response – cell-based, Fluo-4, HEK293 TRPC4beta/mu-opioid, confirmation (AID 2555;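 active means primary screen hit whose calcium fluorescence ratio, in both repeats, exceeds the weak agonist control mean by 3 SD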); conditions: DAMGO EC20, Fluo-4 calcium flux, at 10 µM; stronger effect = higher value
[5] = target: Short transient receptor potential channel 4 (Mus musculus) (UniProt Q9QUQ5); experiment: blockers of DAMGO-evoked TRPC4 calcium flux – cell-based, Fluo4, HEK293 TRPC4beta/mu-opioid, confirmation (AID 2636;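 active means calcium signal cut by more than 3 SD below the full-agonist control yet still positive, in both repeats and the earlier primary screen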); conditions: at 10 µM; stronger effect = higher value
Chain of Short transient receptor potential channel 4 (Mus musculus) (Q9QUQ5 whole entry, looked up): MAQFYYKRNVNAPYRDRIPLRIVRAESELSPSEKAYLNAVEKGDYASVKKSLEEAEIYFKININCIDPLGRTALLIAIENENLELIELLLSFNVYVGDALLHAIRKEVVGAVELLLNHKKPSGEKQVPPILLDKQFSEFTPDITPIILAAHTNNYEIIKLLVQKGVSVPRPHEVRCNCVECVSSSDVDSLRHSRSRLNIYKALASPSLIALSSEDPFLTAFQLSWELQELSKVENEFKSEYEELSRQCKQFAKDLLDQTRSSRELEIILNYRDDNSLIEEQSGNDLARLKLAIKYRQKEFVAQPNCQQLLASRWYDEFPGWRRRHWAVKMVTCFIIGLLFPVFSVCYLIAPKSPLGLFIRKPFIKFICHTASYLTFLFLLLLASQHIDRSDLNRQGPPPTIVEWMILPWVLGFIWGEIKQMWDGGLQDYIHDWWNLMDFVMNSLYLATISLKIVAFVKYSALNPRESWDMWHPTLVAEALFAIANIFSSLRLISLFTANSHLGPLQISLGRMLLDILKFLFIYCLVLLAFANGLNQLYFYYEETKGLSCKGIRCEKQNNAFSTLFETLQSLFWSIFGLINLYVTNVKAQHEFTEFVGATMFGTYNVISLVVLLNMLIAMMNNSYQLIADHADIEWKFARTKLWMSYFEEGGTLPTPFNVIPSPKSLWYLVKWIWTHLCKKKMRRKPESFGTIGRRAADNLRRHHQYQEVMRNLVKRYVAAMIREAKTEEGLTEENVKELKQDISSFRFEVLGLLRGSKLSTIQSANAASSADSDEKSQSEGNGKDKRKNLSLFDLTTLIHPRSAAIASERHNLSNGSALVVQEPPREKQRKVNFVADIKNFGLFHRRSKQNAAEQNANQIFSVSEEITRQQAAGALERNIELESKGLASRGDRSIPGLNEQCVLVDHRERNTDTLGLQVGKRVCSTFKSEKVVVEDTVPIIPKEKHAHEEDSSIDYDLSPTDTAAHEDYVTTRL

[6] = target: Short transient receptor potential channel 4 (Mus musculus) (UniProt Q9QUQ5); experiment: blockers of DAMGO-evoked TRPC4 calcium flux – cell-based, second round, Fluo4, HEK293 TRPC4beta/mu-opioid, 1 µM, confirmation (AID 2637;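 active means calcium signal ratio cut to more than 3 SD under the fully stimulated control mean yet still positive, in both repeats and the primary screen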); conditions: at 1 µM; stronger effect = higher value
[7] = target: Short transient receptor potential channel 4 (Mus musculus) (UniProt Q9QUQ5); experiment: calcium entry via TRPC4 opening agents – cell-based, HEK293 TRPC4/mu-opioid, Fluo-4 calcium, dose response (AID 434937)
[8] = target: Short transient receptor potential channel 4 (Mus musculus) (UniProt Q9QUQ5); experiment: potentiation of DAMGO-evoked TRPC4 calcium signal – cell-based, HEK293 TRPC4/mu-opioid, Fluo-4 calcium, EC20 DAMGO, dose response (AID 434941;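 active means earlier screen potentiator hit that boosts the TRPC4 ion channel at some dose, with a dose response; inactive means no potentiation, no dose response, or not a prior hit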;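 further: calcium entry triggered by an EC20 dose of DAMGO at the co-expressed mu-opioid receptor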)
[9] = target: Short transient receptor potential channel 4 (Mus musculus) (UniProt Q9QUQ5); experiment: block of DAMGO-driven TRPC4 calcium entry – cell-based, HEK293 TRPC4/mu-opioid, Fluo-4 calcium, dose response (AID 434942;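 active means primary screen inhibitor hit that blocks the TRPC4 channel at some tested dose, yielding a dose curve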)
[10] = target: Short transient receptor potential channel 6 (Mus musculus) (UniProt Q61143); experiment: TRPC6 blockade by TRPC4 inhibitor hits – cell-based, HEK293, membrane potential dye, duplicate, selectivity assay for TRPC4 inhibitor project, confirmation (AID 434948;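 active means active in primary screen and both duplicates, each dropping signal beyond three positive-control SD with fluorescence still positive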); conditions: HEK293 TRPC6, membrane potential dye fluorescence, at 10 µM; inhibition: stronger effect = higher value, stimulated with maximal-effect acetylcholine unless noted; outcome: stimulated with maximal-effect acetylcholine unless noted
Chain of Short transient receptor potential channel 6 (Mus musculus) (Q61143 whole entry, looked up): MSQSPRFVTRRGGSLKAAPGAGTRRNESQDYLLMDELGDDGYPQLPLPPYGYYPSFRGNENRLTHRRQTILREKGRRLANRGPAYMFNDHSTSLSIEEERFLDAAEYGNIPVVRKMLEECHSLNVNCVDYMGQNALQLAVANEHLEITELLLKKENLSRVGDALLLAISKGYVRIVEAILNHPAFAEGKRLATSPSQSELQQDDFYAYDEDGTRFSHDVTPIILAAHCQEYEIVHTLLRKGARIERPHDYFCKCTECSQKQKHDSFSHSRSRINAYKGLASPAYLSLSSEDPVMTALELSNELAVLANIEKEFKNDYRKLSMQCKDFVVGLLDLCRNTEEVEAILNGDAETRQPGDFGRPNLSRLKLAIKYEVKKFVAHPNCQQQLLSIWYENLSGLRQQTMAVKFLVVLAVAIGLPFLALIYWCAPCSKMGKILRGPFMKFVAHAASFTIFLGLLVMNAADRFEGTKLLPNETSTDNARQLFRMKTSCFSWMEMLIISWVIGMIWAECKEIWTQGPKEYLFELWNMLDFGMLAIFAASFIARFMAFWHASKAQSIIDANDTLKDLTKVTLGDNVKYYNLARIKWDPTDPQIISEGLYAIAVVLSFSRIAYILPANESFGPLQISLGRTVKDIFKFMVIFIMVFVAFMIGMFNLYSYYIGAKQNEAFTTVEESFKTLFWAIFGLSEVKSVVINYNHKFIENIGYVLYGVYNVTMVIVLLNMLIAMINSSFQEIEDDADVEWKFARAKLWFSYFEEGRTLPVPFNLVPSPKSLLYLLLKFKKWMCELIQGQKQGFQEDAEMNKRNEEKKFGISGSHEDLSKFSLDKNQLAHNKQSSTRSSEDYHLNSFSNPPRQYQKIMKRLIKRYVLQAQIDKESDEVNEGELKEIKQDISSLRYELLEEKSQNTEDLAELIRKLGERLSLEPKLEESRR

[11] = target: Short transient receptor potential channel 6 (Mus musculus) (UniProt Q61143); experiment: TRPC6 opening by TRPC4 activator hits – cell-based, HEK293, membrane potential dye, duplicate, selectivity assay for TRPC4 activator project, confirmation (AID 434950;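 active means membrane potential signal rise above negative control mean plus 3 SD in both duplicates, also active in the earlier TRPC4 screen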;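 on activation: 0% = buffer only wells and 100% = acetylcholine maximal-effect wells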); conditions: HEK293 TRPC6, membrane potential fluorescence, at 10 µM; activation: stronger effect = higher value; outcome: activation
[12] = target: Short transient receptor potential channel 6 (Mus musculus) (UniProt Q61143); experiment: positive modulators of mouse TRPC6 channel – HEK293 cells, membrane potential dye, duplicate, selectivity assay for TRPC4 potentiator project, confirmation (AID 434952;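 active means compound raising the membrane signal above positive-control mean plus 3 SD in both repeats, and a primary screen hit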); conditions: HEK293 TRPC6, membrane potential dye fluorescence, at 10 µM; maximal acetylcholine added after compound unless noted
[13] = target: Short transient receptor potential channel 4 (Mus musculus) (UniProt Q9QUQ5); experiment: calcium flux activators in TRPC4/5HT1a cells, counter-screen for TRPC4 activator project, cell-based, second counter screen, HEK293 TRPC4/5HT1a, Fluo-4 (AID 434977;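 active means calcium signal rise above buffer-control mean plus 5 SD in both duplicates, and also a hit in the primary screen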); conditions: Fluo-4 calcium flux, at 10 µM; stronger effect = higher value
[14] = serotonin-gated TRPC4 signal block – cell-based, second counter screen, HEK293 TRPC4/5HT1a, Fluo-4, counter-screen for TRPC4 inhibitor project, confirmation (AID 434978;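 active means primary screen active whose calcium signal fell more than 3 SD beyond the full-serotonin control mean in both duplicate plates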;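 further: serotonin given first at submaximal then at maximal dose after compound preincubation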); conditions: Fluo-4 calcium flux, at 10 µM; inhibition: stronger effect = higher value, serotonin added to trigger calcium flux unless noted; outcome: serotonin added to trigger calcium flux unless noted
[15] = system: TRPC4 (mouse), co-expressed with 5HT1a in HEK293; experiment: enhancement of serotonin-evoked TRPC4 response – cell-based, second counter screen, HEK293 TRPC4/5HT1a, Fluo-4, counter-screen for TRPC4 potentiator project, confirmation (AID 434979;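 active means signal rise over 3 SD above mean of control wells given weak agonist, in both repeats and first screen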); conditions: Fluo-4 calcium flux, at 10 µM; outcome: serotonin added at its EC20 dose unless noted; potentiation: stronger effect = higher value, serotonin added at its EC20 dose unless noted
[16] = nonspecific calcium rise without TRPC4 – cell-based, HEK293 mu-opioid receptor line, counter-screen for TRPC4 activator project, confirmation (AID 449723;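 active means hit in primary screen, with calcium signal over 5 SD above buffer well mean in both duplicates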;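 further: counter screen cells carry the mu-opioid receptor alone and lack TRPC4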); conditions: HEK293 mu-opioid cells, Fluo-4 calcium fluorescence, at 10 µM; stronger effect = higher value
[17] = nonspecific potentiation of DAMGO calcium response – cell-based, HEK293 mu-opioid receptor line, counter-screen for TRPC4 allosteric potentiator project, confirmation (AID 449724;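 active means calcium signal rise more than 3 SD above the low-dose agonist control mean, in both duplicate plates and the primary screen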); conditions: HEK293 mu-opioid receptor cells, Fluo-4 calcium flux, at 10 µM; compound added before EC20 DAMGO stimulus unless noted
[18] = nonspecific flux increase, KCNQ1-free cells – parental CHO cells, counter-screen for KCNQ1 potentiator project (AID 493006;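 active means duplicate-averaged activation above buffer control mean plus 5 SD of those controls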;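 further: fluorescence ratio of max minus min over baseline after K+ and Tl+ depolarization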); conditions: parental CHO-K1 cells, FluxOR thallium flux, at 10 µM; stronger effect = higher value
[19] = target: Potassium voltage-gated channel subfamily KQT member 1 (Homo sapiens) (UniProt P51787); experiment: enhancement of KCNQ1 channel thallium flux – FluxOR thallium flux, CHO cells, duplicates, confirmation (AID 493007;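 active means potentiation averaged over duplicate wells exceeding buffer-only control mean by more than 3 SD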;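 further: 0% = buffer-only wells and 100% = R-L3 activator control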); conditions: KCNQ1 cell line, FluxOR thallium flux fluorescence, at 10 µM; stronger effect = higher value, % of reference activator effect, buffer zero
Chain of Potassium voltage-gated channel subfamily KQT member 1 (Homo sapiens) (P51787 whole entry, looked up): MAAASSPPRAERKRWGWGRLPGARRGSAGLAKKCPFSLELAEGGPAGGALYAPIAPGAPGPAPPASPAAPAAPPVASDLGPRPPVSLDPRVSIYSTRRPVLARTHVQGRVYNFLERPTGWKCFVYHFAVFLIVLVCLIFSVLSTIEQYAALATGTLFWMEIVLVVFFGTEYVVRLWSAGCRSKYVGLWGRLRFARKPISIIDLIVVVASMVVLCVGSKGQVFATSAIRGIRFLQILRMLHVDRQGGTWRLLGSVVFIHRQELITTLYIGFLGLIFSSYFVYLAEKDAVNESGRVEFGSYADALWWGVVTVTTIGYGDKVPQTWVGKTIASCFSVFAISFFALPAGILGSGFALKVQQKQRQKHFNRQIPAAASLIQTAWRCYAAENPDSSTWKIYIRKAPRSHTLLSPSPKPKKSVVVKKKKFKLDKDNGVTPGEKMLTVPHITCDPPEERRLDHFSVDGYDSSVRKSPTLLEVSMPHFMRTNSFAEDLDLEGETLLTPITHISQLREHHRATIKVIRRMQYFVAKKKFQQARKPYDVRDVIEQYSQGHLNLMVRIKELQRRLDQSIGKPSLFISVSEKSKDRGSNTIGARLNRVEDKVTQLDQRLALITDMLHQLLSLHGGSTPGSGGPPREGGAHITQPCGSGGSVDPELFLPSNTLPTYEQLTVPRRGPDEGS

[20] = target: Potassium voltage-gated channel subfamily KQT member 2 (Rattus norvegicus) (UniProt O88943); experiment: KCNQ2 thallium flux enhancement – KCNQ2-CHO-K1 cells, selectivity assay for KCNQ1 potentiator project (AID 493009;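 active means mean duplicate potentiation above the buffer control mean plus 5 SD of buffer wells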;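 further: assay conditions were tuned for KCNQ1 rather than KCNQ2 modulators; signal is max minus min fluorescence divided by baseline after thallium stimulus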); conditions: FluxOR thallium flux fluorescence, at 10 µM; stronger effect = higher value, scaled: buffer 0, activator control 100
Chain of Potassium voltage-gated channel subfamily KQT member 2 (Rattus norvegicus) (O88943 whole entry, looked up): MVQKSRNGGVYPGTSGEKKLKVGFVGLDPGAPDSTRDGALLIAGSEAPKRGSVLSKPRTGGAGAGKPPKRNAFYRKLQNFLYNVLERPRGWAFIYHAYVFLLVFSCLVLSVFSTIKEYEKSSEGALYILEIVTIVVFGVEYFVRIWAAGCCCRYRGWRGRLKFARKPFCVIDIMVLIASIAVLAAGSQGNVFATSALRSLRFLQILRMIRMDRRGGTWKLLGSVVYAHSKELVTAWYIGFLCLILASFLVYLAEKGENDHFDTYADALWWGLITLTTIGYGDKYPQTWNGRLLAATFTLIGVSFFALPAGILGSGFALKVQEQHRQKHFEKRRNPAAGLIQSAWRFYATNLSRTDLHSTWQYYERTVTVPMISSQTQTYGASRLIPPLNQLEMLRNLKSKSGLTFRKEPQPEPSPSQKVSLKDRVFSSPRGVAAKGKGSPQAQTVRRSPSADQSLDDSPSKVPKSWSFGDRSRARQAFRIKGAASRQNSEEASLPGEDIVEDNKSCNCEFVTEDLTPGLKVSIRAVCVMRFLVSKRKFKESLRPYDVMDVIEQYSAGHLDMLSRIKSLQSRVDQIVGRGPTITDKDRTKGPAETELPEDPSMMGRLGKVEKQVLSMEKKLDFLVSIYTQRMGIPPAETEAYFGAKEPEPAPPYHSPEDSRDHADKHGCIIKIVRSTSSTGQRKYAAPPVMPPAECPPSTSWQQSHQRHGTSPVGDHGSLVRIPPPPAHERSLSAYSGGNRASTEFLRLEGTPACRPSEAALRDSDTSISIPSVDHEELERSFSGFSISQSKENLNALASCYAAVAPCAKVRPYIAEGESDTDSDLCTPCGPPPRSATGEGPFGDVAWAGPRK

CCNc1cc(N2CCNCC2)ccc1[N+](=O)[O-]
inactive: outcome [1] | outcome [2] | outcome [5] | outcome [6] | outcome [7] | outcome [8] | outcome [9] | outcome [10] | outcome [11] | outcome [12] | outcome [13] | outcome [14] | outcome [16] | outcome [17]
active: potentiation [3] 35% | potentiation [4] 19% | potentiation [15] 17.7%

COC(=O)C(O)(c1ccc(NC(=S)NC(=O)c2ccc(Cl)cc2Cl)c(C)c1)C(F)(F)F (centres undefined)
inactive: outcome [1] | outcome [2] | outcome [3] | outcome [5] | outcome [6] | outcome [7] | outcome [8] | outcome [9] | outcome [10] | outcome [11] | outcome [12] | outcome [13] | outcome [14] | outcome [16] | outcome [17]
active: potentiation [4] 18% | potentiation [15] 24.2%

COC(=O)C1=C(c2cc3ccccc3s2)C[C@@H]2CC[C@H]1N2C(=O)NCCO
inactive: outcome [1] | outcome [2] | outcome [3] | outcome [4] | outcome [5] | outcome [6] | outcome [7] | outcome [8] | outcome [9] | outcome [10] | outcome [12] | outcome [13] | outcome [14] | outcome [15] | outcome [16] | outcome [17]
active: activation [11] 27%

Cc1cc(OC(C)C(=O)NCc2ccncc2)c2c3c(c(=O)oc2c1)CCCC3 (centres undefined)
inactive: outcome [1] | outcome [2] | outcome [3] | outcome [4] | outcome [5] | outcome [6] | outcome [7] | outcome [8] | outcome [9] | outcome [10] | outcome [11] | outcome [12] | outcome [13] | outcome [14] | outcome [15] | outcome [16] | outcome [17]

Cc1ccc(-c2cc(-c3ccccc3)cc(-c3ccccc3)[n+]2-c2ccccc2)cc1
active: potentiation [4] 18% | potentiation [15] 9.63%
inactive: outcome [1] | outcome [2] | outcome [3] | outcome [5] | outcome [6] | outcome [7] | outcome [8] | outcome [9] | outcome [10] | outcome [11] | outcome [12] | outcome [13] | outcome [14] | outcome [16] | outcome [17]

O=[N+]([O-])c1ccc(N2CCNCC2)cc1N1CCCCCC1
active: potentiation [15] 13.3%
inactive: outcome [1] | outcome [2] | outcome [3] | outcome [4] | outcome [5] | outcome [6] | outcome [7] | outcome [8] | outcome [9] | outcome [10] | outcome [11] | outcome [12] | outcome [13] | outcome [14] | outcome [16] | outcome [17]

Clc1ccc(N2CCNCC2)nn1
inactive: outcome [1] | outcome [2] | outcome [4] | outcome [5] | outcome [6] | outcome [7] | outcome [8] | outcome [9] | outcome [10] | outcome [11] | outcome [12] | outcome [13] | outcome [14] | outcome [16] | outcome [17]
active: potentiation [3] 14% | potentiation [15] 16.3%

CN1CCN(Cc2cc(=O)n3ccsc3n2)CC1
inactive: outcome [1] | outcome [2] | outcome [3] | outcome [4] | outcome [5] | outcome [6] | outcome [7] | outcome [8] | outcome [9] | outcome [10] | outcome [11] | outcome [12] | outcome [13] | outcome [14] | outcome [16] | outcome [17]
active: potentiation [15] 20%

Clc1ccc2c(c1)C(c1ccccc1Cl)=NCc1nnc(N3CCN(CCOc4ccccc4)CC3)n1-2
inactive: outcome [1] | outcome [2] | outcome [3] | outcome [5] | outcome [6] | outcome [7] | outcome [8] | outcome [9] | outcome [10] | outcome [11] | outcome [12] | outcome [13] | outcome [14] | outcome [16] | outcome [17]
active: potentiation [4] 9% | potentiation [15] 13.8%

Cc1ccccc1CN1CCNCC1
inactive: outcome [1] | outcome [2] | outcome [3] | outcome [4] | outcome [5] | outcome [6] | outcome [7] | outcome [8] | outcome [9] | outcome [10] inactive [setting not given] | outcome [11] | outcome [12] inactive [setting not given] | outcome [13] | outcome [14] inactive [setting not given] | outcome [15] inactive [setting not given] | outcome [16] | outcome [17] inactive [setting not given]

COc1cc(-n2c(=S)[nH]c3ccc(C)cc3c2=O)c(Cl)cc1Cl
active: activation [18] 182% | potentiation [19] 22.5% | potentiation [20] 153%

CCN(CC)P(=O)(/C=C(\Cl)c1ccccc1)/C=C(\Cl)c1ccccc1
inactive: outcome [1] | outcome [2] | outcome [4] | outcome [5] | outcome [6] | outcome [7] | outcome [8] | outcome [9] | outcome [10] | outcome [11] | outcome [12] | outcome [13] | outcome [14] | outcome [15] | outcome [16] | outcome [17]
active: potentiation [3] 7%

COc1ccc(C(=O)C2CN(C)CC2c2ccc(Cl)cc2)cc1 (centres undefined)
inactive: outcome [1] | outcome [2] | outcome [3] | outcome [4] | outcome [5] | outcome [6] | outcome [7] | outcome [8] | outcome [9] | outcome [10] | outcome [11] | outcome [12] | outcome [13] | outcome [14] | outcome [15] | outcome [16] | outcome [17]

Cc1c(P(=S)(c2ccccc2)c2ccccc2)[n+]2ccccc2n1C
inactive: outcome [1] | outcome [2] | outcome [3] | outcome [4] | outcome [5] | outcome [6] | outcome [7] | outcome [8] | outcome [9] | outcome [10] | outcome [11] | outcome [12] | outcome [13] | outcome [14] | outcome [15] | outcome [16] | outcome [17]
